KB-3-1 cytotox: qHTS assay for MDR1-selective chemotherapeutics: Primary screen using the parental adenocarcinoma cell KB-3-1 | KB-3-1 viability, CellTiter-Glo ATP luminescence, 72 h | AID 1347075, 2019 | actives 1.4% (n = 400,000) | Potency, µM (series often up to 46.1 µM), most hits filed as cytotoxic; also: % is scaled to controls: 0 for no effect and ±100 for the full control effect; nearly all actives have a fitted effect of over 60% in size
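Parental KB-3-1 viability, qHTS format: 72 h compound exposure, 37 °C; CellTiter-Glo; media-only wells and DMSO plates as controls; concentration-effect fits on corrected data.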
TGFb inhibitor: qHTS for Inhibitors of TGF-b; actives 1.2% (n = 410,000); Potency, µM (titrated, usually from 46.1 µM), inactives show at the top dose activity, negative = inhibition, most hits filed as inhibitors; HepG2 CAGA-GFP TGF-b/SMAD3 reporter, GFP fluorescence, 18 h; TGF-beta stimulated, 500 pg/mL final; also: % is scaled to controls: 0 for no effect and ±100 for the full control effect; nearly all actives have a fitted effect of over 65% in size
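GFP signal (ex488/em500-530) from TGF-beta-stimulated HEPG2 CAGA-GFP cells, 500 pg/mL final, 18 h at 37 degrees C in DMEM plus 1% FBS, normalized to unstimulated and DMSO-stimulated controls.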
HepG2 viability: qHTS for Inhibitors of TGF-b: Cytotox Counterscreen. actives 0.76% (n = 410,000). Potency, µM (highest dose often 46.1 µM), for the others: at the top dose activity change, negative = cytotoxicity, hits mostly cytotoxic. HepG2 CAGA-GFP viability, ATP luminescence, 18 h
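HepG2 CAGA-GFP cells (1000/well, DMEM with 1% FBS) received compound, then TGF-beta at 500 pg/mL final, and were incubated 18 hours at 37 degrees C. Viability was read by CellTiter-Glo luminescence. Media-only wells were set as complete cell-killing and DMSO as no toxicity.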
KB-V1 cytotox: qHTS assay for MDR1-selective chemotherapeutics: Primary screen using the drug-selected MDR subline cells KB-V1; KB-V1 MDR cells viability, CellTiter-Glo, 72 h; Potency, µM (top dose mostly 46.1 µM), actives largely listed as cytotoxic; actives 3.4% (n = 400,000); also: % is scaled to controls: 0 for no effect and ±100 for the full control effect; nearly all actives have a fitted effect of over 60% in size
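Compound-treated KB-V1 multidrug-resistant cells, 72 h, 37 degrees C; viability by CellTiter-Glo. Fitted qHTS curves give the values.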
ATXN2 expr inh: Primary qHTS for Inhibitors of ATXN expression | AID 1745845, 2022 | HEK-293 ATXN2-luciferase reporter, luminescence, 24 h | actives 0.72% (n = 360,000) | Potency, µM (doses to about 57 µM), for inactives: top-dose activity change, negative = inhibition, usual class: inhibitors; also: % is scaled to controls: 0 for no effect and ±100 for the full control effect; nearly all actives have a fitted effect of over 55% in size
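ATXN2-luciferase reporter cells (luciferase flanked by upstream and downstream ATXN2 gene portions) were treated 24 h at 37 °C with compounds at up to 57 uM. SteadyGlo luminescence gave expression; GF-AFC fluorescence gave viability.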
S2 tox: Viability Counterscreen for Primary qHTS for Inhibitors of ATXN expression; S2 cells (HEK-293 line with an ATXN2-luciferase reporter) viability, CellTiter-Fluor protease fluorescence, 24 h; Potency, µM (titrated, usually from 56.7 µM), usual class: cytotoxic; actives 0.49% (n = 400,000); AID 651635, 2014; also: nearly all actives have a fitted effect of over 40% in size
An asterisk follows results filed as active; [ ] = another dose, or the depositor's remark. This is a sample that favours compounds with a hit; in the whole collection about 5.9% have one here. Calls follow the shape of the dose curve; as a rule, active = well fitted curve in the direction sought with a large enough effect; inconclusive = small, poorly fitted or top-dose-only effect, or another doubt; inactive = no such curve, though single readings can be large; an effect the other way counts as inactive or inconclusive. Potency is read from the fitted curve at half-maximal effect.

CCOc1ccc2nc(NCCCNS(=O)(=O)c3ccc(F)cc3)c(C#N)cc2c1 was read as KB-3-1 cytotox 18.4µM*, TGFb inhibitor -15.9%, HepG2 viability -13.0%, KB-V1 cytotox inactive and ATXN2 expr inh -4.5%.
CCOC(=O)C1C(=O)CC(C)(O)C(C(=O)OCC)C1/C=C/c1ccccc1 (stereo not given) was read as KB-3-1 cytotox inactive, TGFb inhibitor -23.8%, HepG2 viability -8.7%, KB-V1 cytotox 18.4µM*, ATXN2 expr inh -13.1% and S2 tox inactive.
For CCOC(=O)N1CCN(Cc2ccc3c(c2)CN(C(=O)c2sc(C)nc2C)CCO3)CC1 the results were S2 tox inactive.
`COc1ccc(CN2C(=O)c3cccnc3C2Nc2ccc(OC)c(Cl)c2)cc1` (stereo not given) gave KB-3-1 cytotox inactive, TGFb inhibitor -2.4%, HepG2 viability -8.3%, KB-V1 cytotox 14.6µM*, ATXN2 expr inh 3.8% and S2 tox inactive.
`CC(=O)c1ccc(NC(=O)Nc2ncn(Cc3cccc(C)c3)n2)cc1` gave KB-3-1 cytotox inactive, TGFb inhibitor 4.0%, HepG2 viability -18.7%, KB-V1 cytotox 16.4µM*, ATXN2 expr inh 7.7% and S2 tox inactive.
O=C(Nc1cc(Sc2nc3ccccc3s2)cc([N+](=O)[O-])c1)c1ccccc1 was read as KB-3-1 cytotox inconclusive, TGFb inhibitor inconclusive, HepG2 viability -1.8%, KB-V1 cytotox inconclusive, ATXN2 expr inh -22.9% and S2 tox inactive.
For CCC(C)NCCCOc1ccc(Cl)cc1C(C)(C)C (stereo not given) the results were KB-3-1 cytotox inactive, TGFb inhibitor -25.2%, HepG2 viability -34.4%, KB-V1 cytotox inconclusive, ATXN2 expr inh -4.7% and S2 tox inactive.
For O=C(Nc1ccc(S(=O)(=O)NC2=NCCCCC2)cc1)c1cccs1 the results were KB-3-1 cytotox inactive, TGFb inhibitor 0.1%, HepG2 viability -14.3%, KB-V1 cytotox inactive and S2 tox inactive.
For Cc1cc([N+](=O)[O-])ccc1NC(=O)/C=C/c1cccs1 the results were KB-3-1 cytotox inconclusive, TGFb inhibitor -20.3%, HepG2 viability -1.0%, KB-V1 cytotox 8.2µM*, ATXN2 expr inh 51.8% and S2 tox inconclusive.
Screening Cc1nc2ccc(S(=O)(=O)NC(CC(C)C)C(=O)NCc3ccc(Cl)cc3)cc2s1 (stereo not given) returned KB-3-1 cytotox inactive, TGFb inhibitor inconclusive, HepG2 viability -4.1%, KB-V1 cytotox inactive, ATXN2 expr inh -36.9% and S2 tox inconclusive.
`COc1ccccc1NC(=O)CN1CCN(CC(=O)Nc2ccc(OCc3ccccc3)cc2)CC1` gave KB-3-1 cytotox inactive, TGFb inhibitor inconclusive, HepG2 viability -20.4%, KB-V1 cytotox inconclusive, ATXN2 expr inh -24.3% and S2 tox inactive.
`CCOC(=O)c1ccc(NC(=O)CCn2c(=O)c3cccn3c3ccccc32)cc1` gave TGFb inhibitor -3.3% and HepG2 viability -3.7%.
Cc1ccc(N2CC(C(=O)Nc3nc4ccc(S(C)(=O)=O)cc4s3)CC2=O)cc1 (stereo not given) was read as KB-3-1 cytotox inconclusive, TGFb inhibitor -0.2%, HepG2 viability -0.1%, KB-V1 cytotox 6.51µM*, ATXN2 expr inh 3.3% and S2 tox inactive.
O=S(=O)(c1ccc(Cl)cc1)N1CCN(S(=O)(=O)N2CCCCCC2)CC1 was read as KB-3-1 cytotox inactive, TGFb inhibitor 16.2%, HepG2 viability -0.2%, KB-V1 cytotox inactive, ATXN2 expr inh 2.1%[11.3 µM] and S2 tox inactive.

Screening results as filed in PubChem BioAssay.
